This is an account of results in ChEMBL document CHEMBL4513216, “Probing the Open Global Health Chemical Diversity Library for Multistage-Active Starting Points for Next-Generation Antimalarials” (ACS Infect Dis, 2020).

Screen size: about 65,000 compounds; about 2,100 (3.2%) showed an effect of 50% or more. The median lay at about -52%. The list comes from a sample in which strong results are over-represented; it also holds similar structures and randomly drawn compounds.

This test concerns Plasmodium falciparum. Put plainly: Screen against P. falciparum Asexual Blood Stage (ABS), at 5uM. It counts as functional, Dd2. Conditions: tested at 5 uM.
Consider `NC(=O)C1CCN(c2nc3nccc(-c4cccnc4)c3c(=O)[nH]2)CC1`, for which the INHIBITION is listed as -16.2%.
For the molecule `CCN(CCO)C[C@@H]1CN(C(=O)c2ccc(C)s2)C[C@@H]1CO`, the INHIBITION is reported as -69.5%.
The figure for `c1cc(-c2cnccn2)cc(-c2ccn(CCN3CCCC3)n2)c1` is 69.1%; for `NC(=O)NC(=O)CCSCc1coc(-c2ccc(F)cc2)n1` it is -58.5%.
The figure for `COCCN(CC1CC1)c1nc(CCN)nc2ccccc12` is 12.1%; for `CCC1=N[C@@]2(CC[C@@H]3CN(C(=O)NCc4ccccc4C)C[C@@H]32)C(=O)N1` it is -16%.
For `COCC(=O)N1CCC(c2nc3ccc(-c4ccncc4)cn3n2)CC1`, the INHIBITION is on record as -48.7%.
The figure for `CC(C)CNC(=O)c1c(-n2cnnn2)sc2c1CCCC2` is -47.3%; for `Cc1ccc(N2CCCC(NCc3ccc(C)s3)C2)nn1` (stereo not given) it is -34.1%; for `Cc1cnn(CC(C)NCc2c(C)nn(Cc3ccccc3)c2C)c1` (stereo not given) it is 50.7%.
The same measure for `CCOc1ccc(C(=O)CCC(=O)N(C)Cc2nc(C)c[nH]2)cc1C`: -27.6%.
Turning to `CC(C)(O)CCc1cccc(C(=O)NCc2cnn3cccnc23)c1`, the INHIBITION was -126%.
In the case of `O=C(C1=CCCC1)N1CCO[C@H]2[C@@H](Oc3ccccn3)CC[C@@H]21`, the INHIBITION is -51.5%.
The same measure for `CC1CCCN(S(=O)(=O)NCCNC(=O)c2ncccc2O)C1` (stereo not given): -122%.
The same measure for `Cn1cncc1CN1CCCC1c1cncc(Oc2ccc(F)cc2)n1` (stereo not given): -32.7%.
Consider `CN1CCN(c2ccncc2S(=O)(=O)N2CCCCC2)CC1`, for which the INHIBITION is -92.3%.
On to `COCC(=O)NCC1CCCN(Cc2cc3ccccc3[nH]2)C1` (stereo not given), for which the INHIBITION was -18.1%.
The figure for `CC1(C)[C@@H]2CC=C(CN3CCCn4nc(C(=O)NCCO)cc4C3)[C@H]1C2` is -43.4%.
Turning to `Cc1cccnc1C(Cc1ccsc1)NC(=O)Cn1cccnc1=O` (stereo not given), the INHIBITION is given as 4.78%.
The same measure for `COCC(=O)Nc1ccnn1-c1ccc(Cl)cc1`: 68.3%; for `Cc1nc(C2(O)CCCNCC2)sc1CCOc1ccc(Cl)cc1` (stereo not given): 61%; for `Cc1ccc(N2CCC3(CCN(Cc4ccccn4)CC3)CC2)nn1`: -21.1%.
The same measure for `CCC(CN1CCCC1)n1cncc1-c1cnn(Cc2ccccc2)c1` (stereo not given): 44.8%.
As to `Cc1noc(C)c1CN1CCN(CCN(C)C)c2ncccc2C1`, the INHIBITION is 23.7%.
The same measure for `Cc1ccc2c(c1)CCC21CCN(C(=O)CN(C)C)CC1`: 50.7%.
The same measure for `Cc1cccc(CC(=O)N2CCOCC2c2c(C)n[nH]c2C)c1` (stereo not given): -75.3%; for `Cn1ccnc1C(NCc1ccccc1)c1ccc(F)cc1` (stereo not given): -60.5%.
For `COc1nc2ccn(CCNc3cc(C)ccn3)c(=O)c2cc1C#N`, the INHIBITION stood at 51.7%.
In the case of `COCCn1cnc2ccc(NC(=O)C3CC3)cc2c1=O`, the INHIBITION is listed as -76%.
The same measure for `Cc1nn(C)c(N2CCOCC2)c1CNCc1ccc(CO)c(F)c1`: -77.5%; for `CC(=O)N1CCN(C(=O)C[C@@H]2C[C@@H](C(C)C)[C@H](CC#N)C=C2C)CC1`: 53.5%.
The figure for `Clc1cccc(Cl)c1CN(CCCN1CCOCC1)Cc1cccnc1` is -6.41%; for `Cc1nc(C)c(C(=O)N2Cc3ccccc3OCC2Cn2ccnc2)s1` (stereo not given) it is -22.8%; for `N#Cc1cccc(C(=O)N2CCCC(O)(CO)CC2)c1` (stereo not given) it is -41.3%.
The figure for `CCc1noc(CN(CC)Cc2cc3ccc(F)cc3[nH]c2=O)n1` is -9.14%; for `Cc1ccc(CNCc2c[nH]nc2C(C)(C)C)c(OC2CCOC2)c1` (stereo not given) it is 57%; for `CSc1nccc(N2CCC3(CCCN(Cc4ccc(F)cc4)C3)C2)n1` (stereo not given) it is 2.13%.
Consider `COCCN(Cc1cccs1)c1nc(CCN)nc2ccccc12`, for which the INHIBITION worked out at 62.2%.
For the molecule `Cn1cnc2c1C(COCC1CC1)CN(C(=O)c1cscn1)C2` (stereo not given), the INHIBITION was -46.3%.
The figure for `Cn1cccc1CN1CCC2(CC1)CN(c1ncccn1)CCO2` is -28.5%.
The figure for `CCCN1Cc2ccccc2NC(=O)C12CCNC2` (stereo not given) is -23.5%; for `CN1CC2(CCC1=O)CCN(CC[C@@H](O)c1ccccc1)CC2` it is -14%.
The same measure for `CCN1CCO[C@]2(CCC[C@H]2COCc2csc(C)n2)C1`: 57.7%.
For the molecule `CSCC[C@H](N)c1nnc(SCC(=O)Nc2ccc(Br)cc2)o1`, the INHIBITION was -102%.
As for `CCN1CCN(S(=O)(=O)c2cc(C)c(Cl)cc2Cl)CC1`, the INHIBITION was found to be 64.3%.
The same measure for `CCNC(=O)[C@@H]1C[C@H](N)CN1c1cc(C(F)(F)F)nc(N(C)C)n1`: 20.4%; for `COCCNc1nnc(S(=O)(=O)CCC(C)(C)C#N)s1`: -77.6%.
Take `c1ccc(CN2CCC3(CC2)CN(c2ccccn2)CCO3)nc1`: the INHIBITION is -67.1%.
The figure for `CCN1CCC(NC(=O)NCC(O)c2ccc(Cl)c(F)c2)CC1` (stereo not given) is -34.9%; for `c1ccc(C2(CNCc3cnc(N4CCOCC4)nc3)CC2)cc1` it is -22.6%.
The figure for `Cc1nnc2n1CCN(Cc1ncc(-c3ccccc3)o1)C2` is -95.9%; for `CN(Cc1cccnc1)[C@@H]1CN(Cc2ccccn2)[C@@H]2CCCO[C@H]12` it is 50.8%.
For `COc1ccc(-c2cc(CN)ccc2F)c(OC)c1OC`, the INHIBITION is recorded as 13.4%.
For the molecule `CO[C@H]1CCN(Cc2nccs2)C[C@@H]1Cc1ccccc1`, the INHIBITION was -25.6%.
The figure for `CN(C)C(=O)c1ccc2c(c1)nc(N1CC[C@H](O)C1)n2C` is -58.1%; for `CN1[C@H](CN2CCCC2)C[C@@H]2CN(Cc3ccoc3)CC[C@@H]21` it is 58.5%; for `Cc1nc(COCc2cnc3n2CCN(C)C3C)cs1` (stereo not given) it is -63.4%.
On to `Nc1ncc(-c2ccc(C(F)(F)F)cc2)c(C2CCCNC2)n1` (stereo not given), for which the INHIBITION is listed as 70.9%.
The figure for `Cc1cc(C)n(CC2CCCN2C(=O)c2ccc3c(c2)COC3)n1` (stereo not given) is -101%.
The same measure for `Cc1noc(Cl)c1CCC(=O)N1CCN(c2ccccc2)CC1`: 53%; for `Cc1nc2ccc(C(=O)N3C[C@@H](O)[C@H](N4CCOCC4)C3)cc2[nH]1`: -0.956%; for `CC1CCC(n2cc3nc(N)[nH]cc-3c2=O)CC1` (stereo not given): -68.9%.
The same measure for `COCc1nc(C(=O)N2CCCC(n3ccnc3)C2)cs1` (stereo not given): -141%.
Consider `Cc1n[nH]c(C)c1C1COCCN1c1ncnc2sccc12` (stereo not given), for which the INHIBITION is -34.7%.
Consider `O=C1CNc2ncnc(Nc3cnn(Cc4ccc(F)cc4)c3)c2N1`, for which the INHIBITION is -134%.
Take `NC(=O)[C@@H]1Cc2ccccc2CN1S(=O)(=O)N1CCCCC1`: the INHIBITION is on record as -124%.
Consider `COCCOCC(=O)Nc1ccnn1-c1ccc(Cl)cc1`, for which the INHIBITION is reported as -100%.
The figure for `CC(O)CN1CCC(CNCc2ccccc2F)CC1` (stereo not given) is -0.868%; for `O=C(CCSC1CCc2ccccc2NC1=O)NCCCO` (stereo not given) it is -7.35%.
Regarding `O=C(c1cscn1)N1CCO[C@H]2[C@@H](Oc3ccccn3)CC[C@@H]21`, the INHIBITION was -20.9%.
As for `CN(Cc1ccco1)C[C@H]1OC[C@@H]2CCN(Cc3ccncc3)C[C@@H]21`, the INHIBITION is recorded as 2.4%.
The figure for `CN(CCc1ccccc1)C1CCCN(Cc2nccn2C)C1` (stereo not given) is 22.1%; for `CCC1CN(CC(=O)NCCN2CCCC2)c2ccccc2S1` (stereo not given) it is 63.8%.
The figure for `CN(C)c1ncccc1CNS(=O)(=O)c1ccc(C(N)=O)cc1` is -34.2%.
The figure for `NC(=O)c1nc2c(s1)CCN(C(=O)Nc1cccc(Cl)c1)CC2` is -91.8%.
Consider `Cc1cccnc1CC(C)Nc1nc(N)nc2c1CCNC2` (stereo not given), for which the INHIBITION is -92%.
The same measure for `COC(=O)c1cc(C(=O)N2CCCC(C)C2)n(-c2ccccc2)n1` (stereo not given): 50.2%; for `CCc1cnc(N2CCc3cc(C(=O)NC)c(N(C)C)nc3CC2)nc1`: -12.1%; for `O=C(C1CNCCN1C(=O)CCOc1ccccc1)N1CCOCC1` (stereo not given): -116%.
The same measure for `Cc1cc(C)nc(N2CCCC(c3cccc(-n4ccnc4)n3)C2)n1` (stereo not given): 66.3%; for `Cc1cnn(C2CN(CC(=O)NCCCc3ccccc3)C2)c1`: -108%; for `O=C(C(CNCc1ccccn1)c1ccccc1)N1CCOCC1` (stereo not given): -29.2%.
The same measure for `CCC1(CC)Cc2ccccc2-c2nc(NCCO)[nH]c(=O)c21`: 1.11%; for `Cn1ccnc1CN1CCC(Cn2cc(-c3ccccc3)nn2)CC1`: 24.5%.
Take `O=C(Nc1ccc(F)cc1)N1C[C@@H]2CC[C@H]1CN(Cc1cccnc1)C2`: the INHIBITION is -74.3%.
`CN(Cc1ccc(F)cc1F)Cc1cc2c(cc1Br)OCCO2`: the INHIBITION is reported as -30.1%.
The same measure for `OCC1CCCCN1CCn1ccnc1-c1nc2ccccc2[nH]1` (stereo not given): 13.2%; for `COc1ccc2nc(C[C@@H]3C[C@@H](C(C)C)[C@H](CN)C=C3C)[nH]c2n1`: 68.7%.
The figure for `O=C(c1sccc1C1CC1)N1CCN(Cc2cscn2)CC1` is -52.2%; for `CN(C)c1cc(C(=O)N2CCCCCC2)ccn1` it is -8.55%; for `Cc1nc(CN2CCCC(N(C)Cc3c(C)noc3C)C2)no1` (stereo not given) it is 58.6%.
The same measure for `Cc1nn(C)c(C)c1C1CCCN1Cc1nc2ccccc2n1C` (stereo not given): 1.9%; for `CC(C)c1ccc(O)c(C(=O)NCc2cc[nH]n2)c1`: -97.2%; for `COc1ccc(-n2cnnc2SCC(=O)NC(C)C)cn1`: -44.5%.
`CN(C)C(=O)CN1C[C@H]2CC[C@@H](C1)N(C/C=C/c1ccc(F)cc1)C2`: the INHIBITION is reported as 43.5%.
The figure for `Cc1ccc(NC2CCN(C(=O)c3cccc4[nH]ncc34)CC2)nn1` is -12.4%.
For the molecule `O=C(NCCn1cccn1)c1ccn(-c2cccc(F)c2)n1`, the INHIBITION is -67.5%.
The figure for `Cc1ccc(CCNC(=O)CC2COCCN2S(=O)(=O)N(C)C)s1` (stereo not given) is -49%; for `CCn1cc(NC(=O)C2CCN(Cc3nc(C(C)C)no3)CC2)cn1` it is -86%; for `CC(CN1CCC(c2ccccc2)CC1)n1cnc2ccccc21` (stereo not given) it is 3.15%.
The same measure for `Cc1nc(C(=O)NC2CCN(CCOc3ccc(Br)cc3)CC2)cs1`: 50%; for `Cc1nccc(N[C@H]2CN(C(=O)CCN3CCCC3=O)C[C@@H]2C(C)C)n1`: -132%; for `O=c1occ(CN2CCCCCC2)c(O)c1CN1CCCCCC1`: 55.5%.
For the molecule `Cc1cc(C)c(CNC(=O)CCC2CCCO2)c(=O)[nH]1` (stereo not given), the INHIBITION was found to be 53.2%.
The figure for `COc1ccc(-n2cccn2)c(CN2CCC(O)(CO)CC2)c1` is -36%.
